# Screening results (PubChem)
# Shiga toxin inh: A qHTS for Small Molecule Inhibitors of Shiga Toxin. Vero cells, Shiga toxin protein synthesis inhibition reporter. inhibition, % at 38.7 µM. 290,000 tested, 9.2% active. AID 2315, 2010; in the data active = inhibition mostly above about 28%, no sharp cut-off; inactive = mostly below about 43%; note: 0% is about no effect
# FMDV inh: High Throughput Screening for Foot and Mouth Disease Virus Antivirals; FMDV antiviral cell-based qHTS; Potency, µM (top dose mostly 57.9 µM), for the others: at the top dose activity change, negative = inhibition, usual class: inhibitors; 410,000 tested, 1.2% active; calls by dose curve; tested in HEK293T cells; note: read-out not given here; potency is the fitted concentration of half-maximal effect; % is set by controls: 0 for no effect and ±100 for the full control effect; nearly all actives have a fitted effect of over 45% in size
# Sm TGR inh: qHTS Assay for the Inhibitors of Schistosoma Mansoni Peroxiredoxins | purified TGR, DTNB reduction, TNB absorbance 405 nm | Potency, µM (titrated, usually from 114 µM), for inactives: at the highest dose activity change, negative = inhibition, most hits filed as inhibitors | 360,000 tested, 3% active | AID 485364, 2010; active = well fitted inhibition curve with a large enough effect; inconclusive = small, poorly fitted or top-dose-only effect; inactive = no such curve, though single readings can be large or run the other way; note: potency is the fitted concentration of half-maximal effect; % is set by controls: 0 for no effect and ±100 for the full control effect; nearly all actives have a fitted effect of over 60% in size
#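 TGR 20 nM + NADPH 100 uM (dispensed conc.), cpd preinc 15 min RT; start with NADPH (500 uM addition) then DTNB (15 mM addition). Kinetic TNB absorbance, 405 nm filter. Four-parameter Hill fit across titration.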
# Cycloheximide cs: Cycloheximide Counterscreen for Small Molecule Inhibitors of Shiga Toxin. cell reporter, cycloheximide protein synthesis inhibition counterscreen. max response, %. 300,000 tested, 12% active. AID 2314, 2010; in the data active = max response mostly above about 13%, no sharp cut-off; inactive = mostly below about 14%; note: read at 38.3 µM for the half of the compounds with a filed dose; 0% is about no effect
# * marks the source's active call; other numbers are inactive results; i = inactive; ? = inconclusive; / = not tested or not shown. Compounds with a hit are over-represented: about 12% of the library has one in this group of screens.
SMILES,Shiga toxin inh,FMDV inh,Sm TGR inh,Cycloheximide cs
CC(C)(C)[C@@H]1C=C(C(N)=O)O[C@H](OCc2ccc(CO)cc2)C1,-2,-29%,-4%,-4
COC(=O)c1ccc(OCC2c3cc(OC)c(OC)cc3CCN2C(=O)c2cccc(C)c2)cc1 (stereo not given),/,?,8%,/
O=C(CCSc1ccccc1)Nc1nnc(-c2cccs2)o1,-9,-11%,28µM*,-1
O=C(Nc1ccc(C(=O)N2CCN(c3ccc(F)cc3)CC2)cc1)C1=CSCCO1,12,-9%,-9%,13
CCn1nc(C)c2c(-c3ccccc3)cc(=O)n(C(C)C(=O)NCCC(C)C)c21 (stereo not given),/,-4%,-10%,/
Cc1ccc(C(=O)Nc2nnc(S(=O)(=O)N3CCCc4ccccc43)s2)cc1,/,31%,6%,/
O=C1c2ccccc2S(=O)(=O)N1CC(O)COc1ccc(Br)cc1 (stereo not given),33,13%,-1%,28*
Cc1ccc(OCCn2cccn2)c(C)c1,22,1%,-4%,-2
CC1CCc2nc(NC(=O)CN3CCN(c4ccccc4)CC3)sc2C1 (stereo not given),-12,?,3%,-2
O=C1OC(c2ccccc2)=C/C1=C/N1CCOCC1,63*,/,40µM*,17*
CCCSc1nnc2[nH]c(=O)cc(C)n12,/,-11%,-1%,/
O=C(CSC1=Nc2ccccc2N=C(c2ccc(F)cc2)C1)NCc1ccc(Cl)cc1,/,-6%,0%,/
Cc1ccccc1OCCCSc1nc2ccccc2[nH]1,27*,?,0%,19*
NC(=O)c1cc([N+](=O)[O-])ccc1NCc1ccc(N)cc1,/,8.9µM*,-5%,/
CN(Cc1ccccn1)C(=O)CC1C(=O)NCCN1Cc1cccc(Oc2ccccc2)c1 (stereo not given),-6,-9%,50µM*,-5
CCOc1ccc(-c2nn(-c3ccccc3)cc2C2NC(=O)NC(C)=C2C(=O)OC(C)C)cc1 (stereo not given),/,-5%,2%,/
O=C(/C=C/c1cccc(Cl)c1)c1ccc([N+](=O)[O-])o1,/,11µM*,0.71µM*,/
Cc1ccc2cc3cc(C(=O)NCCCN4CCc5ccccc5C4)oc3nc2c1,35,-24%,-4%,30*
COc1ccccc1NC(=O)CSC1=Nc2ccccc2C2=NC(CC(=O)NCc3ccco3)C(=O)N12 (stereo not given),/,31%,2%,/
NC(=O)c1ccc(-c2ccccc2F)cc1,41*,27%,-11%,17*
O=S(=O)(Nc1ccc2nc(-c3ccc(Br)o3)[nH]c2c1)c1ccccc1,64,/,28µM*,40*
O=C(N/N=C/c1ccc(O)cc1)c1cc(-c2ccccc2)nc2ccccc12,65*,17%,-12%,34*
CCOC(=O)c1c(NC(=O)C2C3CCC(O3)C2C(=O)O)sc(C)c1-c1ccc(C)cc1 (stereo not given),13,0%,3%,4
Cc1cc(C(=O)N/N=C/c2ccc(Br)o2)n[nH]1,31,20%,-33%,11
COc1cc(NC(=O)c2ccc(-c3nc(CSc4ccccc4)c(C)o3)cc2)cc(OC)c1,/,-3%,-8%,/
SMILES,Shiga toxin inh,FMDV inh,Sm TGR inh,Cycloheximide cs
Cc1ccccc1C(=O)Nc1cccc(OCc2cc(=O)n3c4c(sc3n2)CCCC4)c1,/,-13%,-10%,/
C/C(=N/OC(=O)c1ccc(F)cc1)c1ccc(C)cc1,17,46%,5%,13
CCOc1ccc(/C(O)=C2/C(=O)C(=O)N(CCN(CC)CC)C2c2cccs2)cc1 (stereo not given),51*,17%,22µM*,43*
Oc1ccc(NCc2ccccc2OCc2ccccc2F)cc1,5,?,20µM*,-2
COc1ccc(OC)c(C(=O)Cn2nnc3ccccc3c2=O)c1,-5,14%,-5%,-3
COc1ccc(C(=O)CSc2nnn(-c3cccc(NC(C)=O)c3)n2)cc1,73*,-5%,0%,52*
CC1=C(c2ccc(Cl)cc2)S(=O)(=O)N=C1N1CCN(c2cccc(C)c2)C(C)C1 (stereo not given),/,?,-17%,/
CC/C(Cc1ccccc1)=N/NC(=O)c1cccc(Br)c1,47*,-11%,-5%,16
CN(C)C(=O)CSc1cccc2cccnc12,11,?,-13%,12*
CC(=O)c1ccc(NC(=O)/C(Cl)=C/c2ccccc2)cc1,147*,-43%,34%,41*
O=C(Nc1ccc(Br)cc1F)N1CCC(CN2CCCC2)CC1,/,-1%,-20%,/
CN(C)c1ccc(/C=C2/C[N+](C)(C)C/C(=C/c3ccc(N(C)C)cc3)C2=O)cc1,/,0%,/,/
c1ccc2c(c1)c1ccccc1n1c(-c3ccc4c(c3)OCO4)nnc21,-35,25µM*,-26%,-1
